# PubChem BioAssay (NCATS)
# Results filed as inconclusive are left out. Entries that show only a call come without a potency. Calls of active or inactive are those of the source. Unless noted, calls follow the shape of the full dose curve.
# Tests used:
# [1] = Cytotoxicity counterscreen for inhibitors of SARS-CoV-2 cell entry (AID 1645845); settings: outcome: dose series up to 57.1 µM unless noted; also: nearly all actives have a fitted effect of over 50% in size; also: potency is read from the fitted curve at half-maximal effect
# Outline: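 48 h compound treatment (after 1 h preincubation), HEK293-ACE2 cells, 37 C/5% CO2; ATP luminescence endpoint; normalized to cell wells and media blanks.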
# [2] = Primary qHTS to identify inhibitors of SARS-CoV-2 cell entry (AID 1645846); settings: SARS-CoV-2 pseudovirus cell entry assay, luminescence; activity change, negative = inhibition: at 57.1 µM (top of the series) unless noted; also: nearly all actives have a fitted effect of over 45% in size; also: potency is read from the fitted curve at half-maximal effect
# Outline: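 Data are normalized to wells receiving SARS-CoV-2-S pseudoparticles and those given bald particles. Entry signal was luciferase luminescence in stable hACE2 Expi293F cells, 48 hr post-infection, after 1 hr compound pretreatment.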
# [3] = VSVG counterscreen qHTS to identify inhibitors of SARS-CoV-2 cell entry (AID 1645847); also: nearly all actives have a fitted effect of over 65% in size; also: potency is read from the fitted curve at half-maximal effect
# Outline: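 Counterscreen using VSV-G (not spike) pseudotyped MLV particles on ACE2-expressing Expi293F cells after 1 h compound preincubation; infection ran 48 h at 37 °C. Data normalized to VSV-G PP and bald-PP wells.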
# [4] = molecular target: Glutathione peroxidase 1 (Homo sapiens) (UniProt P07203); experiment: Primary qHTS Assay for Inhibitors of Recombinant Selenoprotein Glutathione Peroxidase 1 (GPX1) (AID 1845191; active = well fitted curve in the direction sought with a large enough effect; an effect the other way counts as inactive or inconclusive; also: nearly all actives have a fitted effect of over 65% in size)
# Outline: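 10 nM GPX1 + cpd, 30 min RT; start w/ 1 mM GSH, 0.5 mM cumene hydroperoxide, 0.5 mM NADPH, 100 nM GR, 0.01% BSA; buffer 50 mM Tris-HCl pH 7.5, 2 mM EDTA, 150 mM NaCl; Fl 340/450, 0 & 15 min.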
# [5] = molecular target: Phospholipid hydroperoxide glutathione peroxidase GPX4 (Homo sapiens) (UniProt P36969); experiment: Primary qHTS Assay for Inhibitors of Recombinant Selenoprotein Glutathione Peroxidase 4 (GPX4) (AID 1845192; active = well fitted curve in the direction sought with a large enough effect; an effect the other way counts as inactive or inconclusive; also: nearly all actives have a fitted effect of over 65% in size)
# Outline: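 NADPH consumption, followed by fluorescence at 340/450 nm between 0 and 15 min, reports GPX4 activity via coupled glutathione reductase (100 nM). Enzyme 200 nM was pre-exposed to compound 30 min; 0.5 mM cumene hydroperoxide and 1 mM GSH served as substrates.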
# [6] = qHTS drug screen for cell cycle checkpoint inhibitors in PARPi-resistant BRCA-mutant ovarian cancer cell lines. (AID 1963452); settings: PEO1/OlaR viability, CellTiter-Glo luminescence, 96 h, stronger effect = lower value
# Outline: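 PEO1, PEO4 and PEO1/OlaR ovarian cancer cells, 600 per well, exposed 96 h at 37C to a dilution series. Viability read by CellTiter-Glo luminescence, normalized to DMSO and empty wells; activity summarized as Z-AUC.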
# [7] = KB-8-5-11 P-gp reporter qHTS against the NCATS DSHEA and TCM libraries (AID 1919977; active = well fitted curve in the direction sought with a large enough effect; an effect the other way counts as inactive or inconclusive)
# Outline: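 Cells were seeded, allowed ~4 h to attach, dosed by pin tool (substance titrations), incubated ~72 h at 37C, then lysed with CellTiter-Glo for 30 min at room temperature before luminescence reading.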
# [8] = molecular target: Bile acid receptor (Homo sapiens) (UniProt Q96RI1); experiment: qHTS assay for small molecule agonists of farnesoid X receptor signaling (AID 588527); settings: HEK293T FXR-UAS-bla, beta-lactamase ratio, 16 h; stronger effect = higher value
# Outline: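 Read-out: beta-lactamase reporter fluorescence with CCF4 substrate in GeneBLAzer FXR-UAS-bla HEK293T cells, after 16 h compound exposure at 37 C. Response scaled between DMSO basal (0%) and chenodeoxycholic acid at 100 uM (100%).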
# [9] = measured here: PEO1 parental Z-AUC
# Chain of Glutathione peroxidase 1 (Homo sapiens) (P07203 whole entry, looked up): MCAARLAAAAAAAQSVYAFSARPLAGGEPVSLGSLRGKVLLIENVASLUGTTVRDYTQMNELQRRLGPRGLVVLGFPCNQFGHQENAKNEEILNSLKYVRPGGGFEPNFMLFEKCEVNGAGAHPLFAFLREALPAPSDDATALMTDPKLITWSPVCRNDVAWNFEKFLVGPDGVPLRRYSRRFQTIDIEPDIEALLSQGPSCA
# Chain of Phospholipid hydroperoxide glutathione peroxidase GPX4 (Homo sapiens) (P36969 whole entry, looked up): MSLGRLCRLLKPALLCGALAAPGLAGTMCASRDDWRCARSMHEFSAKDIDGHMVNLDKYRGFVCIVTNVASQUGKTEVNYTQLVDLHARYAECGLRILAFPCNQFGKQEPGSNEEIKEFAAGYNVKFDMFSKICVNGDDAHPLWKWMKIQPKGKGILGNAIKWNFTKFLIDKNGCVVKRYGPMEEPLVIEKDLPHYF
# Chain of Bile acid receptor (Homo sapiens) (Q96RI1 whole entry, looked up): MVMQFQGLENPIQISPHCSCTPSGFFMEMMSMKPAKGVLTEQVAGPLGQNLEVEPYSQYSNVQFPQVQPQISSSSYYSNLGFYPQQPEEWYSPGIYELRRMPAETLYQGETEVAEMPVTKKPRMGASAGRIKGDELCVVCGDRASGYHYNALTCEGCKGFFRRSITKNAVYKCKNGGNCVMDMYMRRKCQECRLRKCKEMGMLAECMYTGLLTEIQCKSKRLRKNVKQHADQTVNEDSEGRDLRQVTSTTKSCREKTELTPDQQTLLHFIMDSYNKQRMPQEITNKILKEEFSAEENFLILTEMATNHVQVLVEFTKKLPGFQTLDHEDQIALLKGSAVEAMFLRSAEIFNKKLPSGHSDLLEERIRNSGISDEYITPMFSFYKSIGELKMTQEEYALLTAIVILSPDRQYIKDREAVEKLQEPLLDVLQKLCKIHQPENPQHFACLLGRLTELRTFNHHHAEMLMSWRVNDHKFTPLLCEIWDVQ
compound,measurement,setting,value
CC[C@@H](Oc1cccc(CN(CCCOc2ccc(OC)cc2)c2nc3ccccc3o2)c1)C(=O)O,Potency,[1],inactive
same,"activity change, negative = inhibition",[2],-15.3%
N=C1S/C(=C\c2ccc(-c3ccc4c(c3)C(=O)NC4=O)o2)C(=O)N1c1ccc(Br)cc1,Potency,[1],inactive
same,"activity change, negative = inhibition",[2],-8.86% [at 27.1 µM]
C[C@]1(C(=O)N(CCCC(=O)O)Cc2cccc(Cl)c2)CCN1C(=O)c1csc2ccccc12,Potency,[1],inactive
same,"activity change, negative = inhibition",[2],-20.2%
CNC(=O)[C@H]1O[C@@H](n2cnc3c(NCc4cccc(I)c4)nc(Cl)nc32)[C@H](O)[C@@H]1O,Potency,[1],inactive
same,Potency,[2],inactive
COc1ccc(-c2c(C)nn3c(NCCN4CCOCC4)cc(C)nc23)cc1OC,Potency,[1],inactive
same,"activity change, negative = inhibition",[2],3.31%
NCc1ccc(OCCCc2sc(-c3ccc4c(c3)/C(=N/Nc3nc5ccccc5s3)CCC4)nc2C(=O)O)cc1,Potency,[1],inactive
same,"activity change, negative = inhibition",[2],1.79%
CC(C)N(CCCNC(=O)Nc1ccc(C(C)(C)C)cc1)C[C@H]1O[C@@H](n2ccc3c(N)ncnc32)[C@H](O)[C@@H]1O,Potency,[1],inactive
same,"activity change, negative = inhibition",[2],-9.11%
O=C(COCC(=O)N1CCN(C(c2ccccc2)c2ccccc2)CC1)Nc1ccc(Cl)cc1C(=O)O,Potency,[1],inactive
same,"activity change, negative = inhibition",[2],-0.414%
CC(=O)[C@]1(N)Cc2c(O)c3c(c(O)c2[C@@H](O[C@H]2C[C@H](O)[C@H](O)CO2)C1)C(=O)c1ccccc1C3=O,Potency,[1],inactive
same,Potency,[2],inactive
CN1CC[C@@H](NC(=O)Nc2ccc(C#N)cc2)C[C@@H]1c1nc2ccccc2[nH]1,Potency,[1],inactive
same,"activity change, negative = inhibition",[2],-7.47%
same,Potency,[3],24.1 µM (active)
COC1CC(C(=O)c2ccc3c(N)ncc(-c4ccc(-c5cnn(C)c5)cc4)c3n2)C1 (stereo unspecified),Potency,[1],inactive
same,Potency,[2],8.91 µM (active)
same,Potency,[3],inactive
O=C(NNc1ccccc1)c1ccncc1,Potency,[1],inactive
same,"activity change, negative = inhibition",[2],-19.4%
Cn1cc(/C=C2\C(=O)Nc3cccnc32)c2ccccc21,Potency,[1],inactive
same,"activity change, negative = inhibition",[2],-43.1%
same,Potency,[3],0.152 µM (active)
NS(=O)(=O)c1ccc(Cc2c(-c3cccc(-c4ccccc4)c3)nn(-c3nc(C(=O)O)cs3)c2CC2CC2)cc1,Potency,[1],inactive
same,"activity change, negative = inhibition",[2],-32.8%
same,Potency,[3],8.57 µM (active)
CCC(=O)OCC(=O)C1(OC(=O)CC)C(C)CC2C3CCC4=CC(=O)C=CC4(C)C3(F)C(O)CC21C (stereo unspecified),Potency,[1],inactive
same,"activity change, negative = inhibition",[2],-47%
same,Potency,[3],1.92 µM (active)
CC1(C)C(=O)N(c2ccc(C#N)c(C(F)(F)F)c2)C(=S)N1Cc1ccc(-c2cn[nH]n2)cc1,Potency,[1],inactive
same,Potency,[4],inactive
same,Potency,[5],inactive
same,Z-AUC,[6],0.1 (inactive)
same,Z-AUC,[6]; [9],0.427
same,Z-AUC,[6]; measured here: PEO4 Z-AUC,0.68
CC1(C)[C@@H](O)CC[C@]2(C)[C@H]3C(=O)C=C4[C@@H]5C[C@@](C)(C(=O)O)CC[C@]5(C)CC[C@@]4(C)[C@]3(C)CC[C@@H]12,Potency,[1],inactive
same,Potency,[2],inactive
COc1cc2c3c(n(CCCn4ccnc4)c(=O)c2cc1OC)-c1cc2c(cc1C3=O)OCO2,Potency,[1],inactive
same,"activity change, negative = inhibition",[2],-94.4%
same,Potency,[3],0.0607 µM (active)
C[C@H]1[C@H](C)CC[C@]2(C(=O)O)CC[C@]3(C)C(=CC[C@@H]4[C@@]5(C)C[C@@H](O)[C@H](O)[C@@](C)(CO)[C@@H]5CC[C@]43C)[C@H]12,Potency,[1],inactive
same,Potency,[2],inactive
same,Potency,[7],inactive
CC(C)(NS(=O)(=O)c1ccc2c(Cl)cnc(N=C(N)N)c2c1)C(=O)O,Potency,[1],inactive
same,"activity change, negative = inhibition",[2],0.398%
COc1cc2c(Nc3ccc(Cl)c(Cl)c3F)ncnc2cc1OCC1C[C@@H]2CN(C)C[C@@H]2C1 (stereo partly specified),Potency,[1],31.6 µM (active)
same,Potency,[2],15.8 µM (active)
Nc1ncnc2c1C(=O)N(c1ccc(C3CCC(CC(=O)O)CC3)cc1)CCO2 (stereo unspecified),Potency,[1],inactive
same,"activity change, negative = inhibition",[2],-0.016%
FC(F)(F)c1ccc(CNc2ccc(Cc3c[nH]c4ncc(Cl)cc34)cn2)cn1,Potency,[1],inactive
same,"activity change, negative = inhibition",[2],-1.72%
Clc1ccc(-c2nc3sccn3c2/C=N/OCc2ccc(Cl)c(Cl)c2)cc1,activation,[8],14.7% (inactive)
same,Potency,[1],inactive
same,"activity change, negative = inhibition",[2],-8.8%
CC1c2cccc(O)c2C(O)=C2C(=O)C3(O)C(O)=C(C(N)=O)C(=O)C(N(C)C)C3C(O)C21 (stereo unspecified),Potency,[1],inactive
same,"activity change, negative = inhibition",[2],-15.9%
Cn1c(CCCCCCC(=O)NO)nc2cc(N(CCCl)CCCl)ccc21,Potency,[1],inactive
same,Potency,[4],inactive
same,Potency,[5],inactive
same,Z-AUC,[6],-0.877 (inactive)
same,Z-AUC,[6]; [9],-0.482
same,Z-AUC,[6]; measured here: PEO4 Z-AUC,-0.0287
COc1ccc(COc2ccc(Cc3cnc(N)nc3N)cc2OC)cc1,Potency,[1],inactive
same,"activity change, negative = inhibition",[2],-52.5%
same,Potency,[3],6.81 µM (active)
